Assay results as given in PubChem BioAssay.
The source made the active and inactive calls.

Assays:
Albumin (Bos taurus) = Albumin (Bos taurus) (UniProt P02769); assay: compounds binding labelled BSA control protein – biochemical, small-molecule microarray, Alexa647 label, 635/667 nm fluorescence, artefact control for SMM control protein annotation, profiling panel (AID 1118); conditions: BSA-A647 binding, fluorescence 635 nm, higher = more signal;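 note: score merges 667 nm emission intensity and signal-to-noise per printed compound spot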
[1] = probe aXIP binding to arrayed compounds – biochemical, NeuroSMM set, 635/667 nm fluorescence, primary screen (AID 1119); conditions: small-molecule microarray, higher = more signal, called active from +8 up or from −8 down;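 note: probe is the protein aXip251-270 applied at 1 µg/mL to compound-printed slides; binding of probe to printed compounds measured as 667 nm fluorescence plus signal to noise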
[2] = probe aNOTCH3 binding on compound microarray – biochemical, small-molecule microarray, 635/667 nm fluorescence, primary screen (AID 1120); conditions: higher = more signal;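 note: probe is a biotin-tagged antibody raised against NOTCH3 rather than NOTCH3 protein; score merges spot fluorescence near 667 nm with spot signal to noise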
[3] = probe aNOTCH2 binding on compound microarray – biochemical, small-molecule microarray, 635/667 nm fluorescence, primary screen (AID 1121); conditions: higher = more signal;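 note: score merges feature fluorescence read at 667 nm with its signal to noise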
[4] = target: Carbonic anhydrase 2 (Homo sapiens) (UniProt P00918); assay: compounds binding carbonic anhydrase 2 – biochemical, small-molecule microarray, Alexa647-labelled CAII, profiling panel (AID 1122); conditions: CAII-A647 binding fluorescence, higher = more signal
[5] = COS7 lysate on small-molecule microarray, probe aHis, 635 nm (AID 1123); conditions: COS7 cell lysate, fluorescence, higher = more signal;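 note: z-score combines 667nm fluorescence intensity with signal-to-noise per printed compound spot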
[6] = probe aLAP1 signal on lysate-treated microarray – cell lysate, small-molecule microarray, COS7 lysate, primary screen (AID 1124); conditions: probe aLAP1, fluorescence, higher = more signal;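 note: lysate comes from COS7 cells expressing LAP1 and is applied at 0.3 µg/mL; score merges spot fluorescence near 667 nm with signal-to-noise over triplicate slides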
Sam68 (KHDRBS1) = assay: compounds binding KHDRBS1 protein – biochemical, small-molecule microarray, 635 nm fluorescence, primary screen (AID 1125); conditions: higher = more signal;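 note: score merges 667 nm channel intensity with signal to noise over triplicate slides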
[7] = system: Chordin-like protein 2 (CHRDL2); assay: compounds binding chordin-like 2 – biochemical, small-molecule microarray, 635 nm fluorescence, primary screen (AID 1126); conditions: fluorescence 635 nm, higher = more signal;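 note: printed compound slides probed with Chrdl2 protein at 4 µg/mL for 1 h at 4 C; score merges 667 nm emission intensity with signal to noise over three replicate slides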
[8] = target: Concanavalin-A (Canavalia ensiformis) (UniProt P02866); assay: compounds binding concanavalin A lectin – biochemical, small-molecule microarray, Alexa647 label, 635 nm, artefact control for SMM control protein annotation, primary screen (AID 1127); conditions: ConA-A647 binding fluorescence, higher = more signal;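 note: z combines 667 nm emission intensity with signal-to-noise across three replicate slides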
Chain of Concanavalin-A (Canavalia ensiformis) (P02866 whole entry, looked up): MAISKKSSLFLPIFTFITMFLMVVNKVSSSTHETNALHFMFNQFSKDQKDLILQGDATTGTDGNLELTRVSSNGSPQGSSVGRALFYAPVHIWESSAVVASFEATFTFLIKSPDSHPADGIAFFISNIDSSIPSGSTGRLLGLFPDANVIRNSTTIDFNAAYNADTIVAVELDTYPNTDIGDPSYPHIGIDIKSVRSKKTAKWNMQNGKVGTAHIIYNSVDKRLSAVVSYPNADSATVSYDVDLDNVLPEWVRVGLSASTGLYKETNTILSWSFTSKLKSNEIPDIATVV

Chain of Albumin (Bos taurus) (P02769 whole entry, looked up): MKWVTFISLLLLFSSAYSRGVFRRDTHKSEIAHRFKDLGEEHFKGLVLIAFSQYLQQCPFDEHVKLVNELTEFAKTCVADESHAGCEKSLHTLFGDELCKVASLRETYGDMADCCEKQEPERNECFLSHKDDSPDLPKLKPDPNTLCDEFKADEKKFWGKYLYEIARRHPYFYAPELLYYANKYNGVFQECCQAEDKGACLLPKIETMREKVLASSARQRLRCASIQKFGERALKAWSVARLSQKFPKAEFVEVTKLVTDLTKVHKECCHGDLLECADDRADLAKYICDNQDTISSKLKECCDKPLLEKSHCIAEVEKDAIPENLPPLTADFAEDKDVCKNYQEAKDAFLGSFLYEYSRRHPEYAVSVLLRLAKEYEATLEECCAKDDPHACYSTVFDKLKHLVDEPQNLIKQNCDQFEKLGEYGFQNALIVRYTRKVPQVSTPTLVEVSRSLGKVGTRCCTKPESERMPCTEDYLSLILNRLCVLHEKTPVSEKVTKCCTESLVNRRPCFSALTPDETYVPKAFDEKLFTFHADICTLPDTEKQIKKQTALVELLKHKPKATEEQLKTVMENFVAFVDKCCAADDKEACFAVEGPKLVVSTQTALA

| SMILES | composite z-score (Albumin (Bos taurus)) | composite Z-score [1] | composite z-score [2] | composite z-score [3] | composite z-score [4] | composite z-score [5] | composite z-score [6] | composite z-score (Sam68 (KHDRBS1)) | composite z-score [7] | composite z-score [8] |
| --- | --- | --- | --- | --- | --- | --- | --- | --- | --- | --- |
| O=C1OCCC/C=C\[C@H]2OC34C=CCN(c5ccc6ccccc6c5)C(=O)[C@H]3N(CCCO)C(=O)[C@@H]4C12 (stereo not given in full) | -0.0327 | -0.0549 (inactive) | -0.299 | -0.111 | 0.94 | 0.325 | 0.452 | 0.235 | -1.08 | -0.296 |
| COc1ccc([Si](C)(C)[C@H]2[C@H](CCO)O[C@@]3(C(=O)N(Cc4ccc(N5C(=O)c6ccccc6Oc6ccccc65)cc4)c4ccccc43)[C@@H]2C)cc1 | -0.0162 | -0.291 (inactive) | -0.0212 | -0.204 | 0.0539 | 0.648 | -0.299 | -0.652 | -0.348 | -0.352 |
| COc1ccc(C#Cc2ccc3c(c2)[C@]2(C(=O)N3)[C@H](C(=O)Nc3nc4ccccc4s3)[C@H]3C(=O)O[C@H](c4ccccc4)[C@H](c4ccccc4)N3[C@@H]2c2ccccc2OCCO)cc1 | 0.656 | 0.0221 (inactive) | 0.0942 | -0.149 | 0.564 | 1.46 | 0.476 | 1.25 | -0.0198 | 1.13 |
| C=CCNC(=O)[C@@H]1[C@H]2C(=O)O[C@H](c3ccccc3)[C@H](c3ccccc3)N2[C@H](c2ccc(O)cc2)[C@@]12C(=O)N(C(=O)OCCOC)c1ccc(C#CCCO)cc12 | -0.906 | 0.232 (inactive) | 0.364 | -0.0191 | 0.561 | 1.88 | 0.459 | 1.29 | 0.467 | 1.17 |
| CCOC(=O)C1=C[C@@H](C(C)(C)C)N(S(=O)(=O)c2ccc(C)cc2)[C@H]1c1ccc(C)cc1 | 0.804 | 0.403 (inactive) | 0.305 | 0.0554 | 0.263 | 2.49 | 0.512 | 1.29 | 0.205 | 1.18 |
| COC(=O)[C@@]1(Cc2ccccc2)[C@H]2c3cc(C(=O)N(C)C)n(CCn4cc([N+](=O)[O-])nc4C)c3C[C@H]2CN1C(=O)c1ccccc1 | 0.89 | 0.0327 (inactive) | 0.16 | -0.0254 | 0.888 | 2.56 | 0.697 | 1.1 | -0.113 | 0.526 |
| COC(=O)C(CC#Cc1ccc2c(c1)[C@]1(C(=O)N2)[C@H](C(=O)Nc2nc3ccccc3s2)[C@H]2C(=O)O[C@H](c3ccccc3)[C@H](c3ccccc3)N2[C@@H]1c1ccc(OCCO)cc1)C(=O)OC | 0.942 | 0.0898 (inactive) | 0.178 | -0.0209 | 0.553 | 2.29 | 1.04 | 1.3 | 0.517 | 1.12 |
| C=CC[C@H](OC(=O)Nc1ccc(SC)cc1)c1ccc(OCCO)cc1 | -0.0497 | 0.154 (inactive) | -0.0321 | -0.0996 | 0.655 | -0.365 | 0.656 | -1.12 | 0.0241 | -0.32 |
| Cc1ccc([C@H]2C(C(=O)O)=C[C@@H](C(C)(C)C)N2S(=O)(=O)c2ccc(C)cc2)cc1 | 0.966 | 0.0172 (inactive) | 0.305 | 0.0746 | 0.531 | 1.99 | 0.868 | 1.31 | -0.202 | 1.21 |
| NCCCCCNC(=O)[C@@H]1C[C@@H]2C(=O)N3CCC[C@H]3C(=O)N2[C@@H]1c1ccc(O)cc1 | 0.539 | -0.213 (inactive) | 0.0496 | 0.0214 | 0.442 | 1.19 | 0.666 | 0.776 | 0.466 | 0.893 |
| CCOC(=O)C1=CCC(c2ccco2)N(S(=O)(=O)c2ccc(C)cc2)C1 (stereo not given) | 0.769 | 0.204 (inactive) | 0.196 | 0.0006 | 0.581 | 1.48 | 0.509 | 1.22 | 0.388 | 0.956 |
| [N-]=[N+]=Nc1ccccc1C[C@]1(C(=O)O)N=C(c2ccc(OCCCO)cc2)O[C@H]1c1ccccc1N=[N+]=[N-] | 0.893 | 0.644 (inactive) | 0.293 | 0.166 | 0.57 | 2.84 | 0.871 | 1.32 | 0.135 | 1.13 |
| CN1C(=O)C2C(C1=O)C1C=C(CCCO)C2C(c2cccs2)N1Cc1cc2c(cc1Br)OCO2 (stereo not given) | 1.01 | 1.13 (inactive) | 0.323 | -0.144 | 0.805 | 2.24 | 1.09 | 1.3 | 0.171 | 1.18 |
| COc1ccc([Si](C)(C)[C@@H]2[C@@H](CC(=O)N3Cc4ccccc4C[C@H]3CO)O[C@]3(C(=O)N(Cc4ccc(N5CCC5=O)cc4)c4ccccc43)[C@H]2C)cc1 | 0.502 | -0.0662 (inactive) | -0.0362 | -0.234 | 0.337 | 1.14 | 0.421 | 1.24 | 1.19 | 1.08 |
| Cc1ccccc1C(O)C1C=CC2C(=O)N(c3ccccc3)C(=O)C2N1Nc1ccc([N+](=O)[O-])cc1 (stereo not given) | 0.84 | 1.19 (inactive) | 0.116 | -0.0796 | 0.684 | 2.73 | 1.03 | 1.3 | -0.051 | 1.14 |
| COc1cccc(/C=C(\C#N)C(=O)Nc2c(C)n(C)n(-c3ccccc3)c2=O)c1 | 0.998 | -0.359 (inactive) | -0.053 | -0.0454 | 0.767 | 0.366 | -0.0921 | 0.949 | -0.194 | 1.14 |
| CC(C)[C@H]1NC(=O)[C@@]23C(=O)N[C@@H](Cc4ccccc4)C2[C@H](C)[C@@]2(C)O[C@H]2C3/C=C/CCC/C=C/CNC(=O)[C@H](Cc2ccccc2)NC1=O (stereo not given in full) | 0.347 | -0.0159 (inactive) | -0.213 | -0.131 | 0.427 | 0.892 | -0.0328 | 0.86 | 0.213 | -0.464 |
| CN1C(=O)[C@@H]2[C@@H](CC(COc3ccccc3)=C([C@H](O)CCc3ccccc3)[C@@H]2CO)C1=O | -0.112 | 0.252 (inactive) | -0.0343 | -0.201 | 0.0456 | -0.492 | -0.525 | 0.0336 | 0.0213 | -0.0217 |
| COC(=O)c1c2oc(c1C(=O)OC)C(=O)N1CCC[C@H]1Cn1nncc1CN(Cc1ccccc1)C(=O)N[C@H](CO)CC2 | 0.333 | 0.316 (inactive) | -0.134 | -0.164 | 0.75 | 0.214 | 0.832 | 0.626 | -0.581 | 0.125 |
| COCCOC(=O)N1C(=O)[C@@]2(c3cc(C#CCNC(N)=O)ccc31)[C@H](c1ccc(OCCO)cc1)N1[C@H](c3ccccc3)[C@H](c3ccccc3)OC(=O)[C@H]1[C@@H]2C(N)=O | 0.319 | 0.658 (inactive) | 0.116 | -0.01 | 0.264 | 1.13 | 0.439 | 1.13 | 0.457 | 1.08 |
| O=C1O[C@H](c2ccccc2)[C@H](c2ccccc2)N2[C@H]1[C@@H](C(=O)O)[C@]1(C(=O)Nc3ccc(C#CC4(O)CCCCCC4)cc31)[C@H]2c1ccc(O)cc1 | 0.143 | 0.25 (inactive) | -0.15 | -0.0999 | 0.811 | 0.609 | 0.0189 | 0.553 | 0.224 | 0.437 |
| CN(C)CCCNC(=O)[C@@H]1c2ccccc2C(=O)N(C2CCCCC2)[C@H]1c1ccc(CO)cc1 | -0.706 | 0.245 (inactive) | 0.303 | -0.0891 | 0.672 | 1.38 | 0.337 | 1.29 | 1.06 | 1.08 |
| COc1ccc([Si](C)(C)[C@@H]2[C@@H](CC(=O)N3Cc4ccccc4C[C@H]3CO)O[C@]3(C(=O)N(c4ccccc4)c4ccccc43)[C@H]2C)cc1 | -0.104 | 8.06 (active) | 0.146 | 0.0018 | 0.429 | 1.21 | 0.339 | 1.3 | 0.943 | 0.869 |
| C[C@@]12COC[C@]13C=C(Br)[C@H](C2)[C@@]1(CO1)C3=O | -0.717 | 0.112 (inactive) | -0.315 | -0.124 | -0.643 | -0.47 | 0 | -1.91 | -0.211 | -0.858 |
| COC(=O)[C@@]1(Cc2ccccc2CN=[N+]=[N-])N=C(c2ccc(OCCCO)cc2)O[C@H]1c1ccccc1CN=[N+]=[N-] | -0.747 | -0.221 (inactive) | -0.15 | -0.101 | 0.885 | 1.77 | 0.017 | -0.63 | -1.42 | 0.114 |
| C=C[C@@H](OC)[C@H](OC(=O)Nc1ccc(SC)cc1)c1ccc(OCCO)cc1 | 0.687 | 0.0939 (inactive) | 0.23 | -0.101 | 0.361 | 1.89 | 0.35 | 1.34 | 0.207 | 0.89 |
| [N-]=[N+]=NCc1ccccc1[C@@H]1OC(c2ccc(OCCCO)cc2)=N[C@]1(Cc1ccccc1)C(=O)NCCN1CCOCC1 | 0.501 | -0.016 (inactive) | 0.369 | 0.128 | 0.676 | 1.98 | 0.994 | 1.18 | 0.325 | 1.12 |
